In assay [1] the target is Rho-associated protein kinase 1 (Homo sapiens) (UniProt Q13464). The note with it: at 1 µM.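 Also: reported values are mean percent inhibition of ROCK1.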
Assay [2] addresses Rho-associated protein kinase 2 (Homo sapiens) (UniProt O75116). The following applies: at 0.1 µM.
Assay [3] has the same target. The following applies: at 1 µM.
Assay [4] concerns the target Ribosomal protein S6 kinase alpha-1 (Homo sapiens) (UniProt Q15418). The note with it: at 0.1 µM.
Assay [5] has the same target. The note with it: at 1 µM.
For assay [6], the target named is Ribosomal protein S6 kinase alpha-3 (Homo sapiens) (UniProt P51812). The following applies: at 0.1 µM.
Sequence of Ribosomal protein S6 kinase alpha-3 (Homo sapiens) (P51812 whole entry): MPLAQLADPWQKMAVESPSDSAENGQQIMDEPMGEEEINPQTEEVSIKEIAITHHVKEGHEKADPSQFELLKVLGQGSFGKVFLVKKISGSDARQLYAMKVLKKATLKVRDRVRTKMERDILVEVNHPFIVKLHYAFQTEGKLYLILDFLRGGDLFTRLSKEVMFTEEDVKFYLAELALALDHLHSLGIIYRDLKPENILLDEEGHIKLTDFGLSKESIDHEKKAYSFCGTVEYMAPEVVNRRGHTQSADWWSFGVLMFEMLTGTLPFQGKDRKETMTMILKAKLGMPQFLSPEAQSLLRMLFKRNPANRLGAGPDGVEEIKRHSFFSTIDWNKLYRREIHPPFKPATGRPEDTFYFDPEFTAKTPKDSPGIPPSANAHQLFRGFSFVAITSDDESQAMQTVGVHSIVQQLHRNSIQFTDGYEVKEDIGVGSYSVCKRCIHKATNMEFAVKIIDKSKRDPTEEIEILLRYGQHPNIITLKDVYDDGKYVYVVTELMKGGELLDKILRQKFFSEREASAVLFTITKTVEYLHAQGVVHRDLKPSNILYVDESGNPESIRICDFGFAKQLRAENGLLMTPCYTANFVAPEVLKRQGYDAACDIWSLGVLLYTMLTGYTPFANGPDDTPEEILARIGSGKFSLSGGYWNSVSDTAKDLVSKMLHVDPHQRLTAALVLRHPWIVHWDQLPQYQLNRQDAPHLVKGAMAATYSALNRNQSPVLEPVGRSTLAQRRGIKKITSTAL
The target is the same in assay [7]. The note with it: at 1 µM.
In assay [8] the target is Ribosomal protein S6 kinase alpha-2 (Homo sapiens) (UniProt Q15349). The note with it: at 0.1 µM.
For assay [9] the target is unchanged. The following applies: at 1 µM.
Assay [10] deals with Ribosomal protein S6 kinase alpha-6 (Homo sapiens) (UniProt Q9UK32). The following applies: at 0.1 µM.
The target is the same in assay [11]. The note with it: at 1 µM.
The target in assay [12] is T1, Serine/threonine-protein kinase Sgk1 (Homo sapiens) (UniProt O00141).
T1 sequence (whole entry): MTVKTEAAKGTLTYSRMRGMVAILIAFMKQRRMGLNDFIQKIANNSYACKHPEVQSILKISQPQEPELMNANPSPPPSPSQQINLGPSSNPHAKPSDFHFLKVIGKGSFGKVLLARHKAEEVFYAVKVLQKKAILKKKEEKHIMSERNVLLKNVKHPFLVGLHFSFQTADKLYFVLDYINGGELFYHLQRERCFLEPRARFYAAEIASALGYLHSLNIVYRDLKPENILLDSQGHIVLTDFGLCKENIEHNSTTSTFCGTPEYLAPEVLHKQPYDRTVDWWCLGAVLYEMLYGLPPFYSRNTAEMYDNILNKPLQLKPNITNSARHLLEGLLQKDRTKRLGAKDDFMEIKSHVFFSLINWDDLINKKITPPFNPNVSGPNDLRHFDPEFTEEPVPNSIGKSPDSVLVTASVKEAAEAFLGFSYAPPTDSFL
The following applies: at 0.1 µM.

Assay [13] concerns the target T1, Serine/threonine-protein kinase Sgk1 (Homo sapiens). The following applies: at 1 µM.
Assay [14] concerns the target T2, Serine/threonine-protein kinase Sgk2 (Homo sapiens) (UniProt Q9HBY8).
T2 sequence (whole entry): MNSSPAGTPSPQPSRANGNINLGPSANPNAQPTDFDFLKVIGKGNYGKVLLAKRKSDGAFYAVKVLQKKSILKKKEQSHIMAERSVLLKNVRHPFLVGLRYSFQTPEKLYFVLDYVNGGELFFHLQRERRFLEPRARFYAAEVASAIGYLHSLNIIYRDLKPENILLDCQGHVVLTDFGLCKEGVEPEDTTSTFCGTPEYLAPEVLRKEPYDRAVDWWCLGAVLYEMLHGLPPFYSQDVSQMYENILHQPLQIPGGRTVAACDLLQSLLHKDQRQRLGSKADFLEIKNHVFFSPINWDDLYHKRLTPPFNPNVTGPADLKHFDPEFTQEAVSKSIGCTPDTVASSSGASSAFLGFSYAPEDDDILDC
The note with it: at 0.1 µM.

Assay [15] has as its target T2, Serine/threonine-protein kinase Sgk2 (Homo sapiens). The following applies: at 1 µM.
Assay [16] has as its target T3, Serine/threonine-protein kinase Sgk3 (Homo sapiens) (UniProt Q96BR1).
T3 sequence (whole entry): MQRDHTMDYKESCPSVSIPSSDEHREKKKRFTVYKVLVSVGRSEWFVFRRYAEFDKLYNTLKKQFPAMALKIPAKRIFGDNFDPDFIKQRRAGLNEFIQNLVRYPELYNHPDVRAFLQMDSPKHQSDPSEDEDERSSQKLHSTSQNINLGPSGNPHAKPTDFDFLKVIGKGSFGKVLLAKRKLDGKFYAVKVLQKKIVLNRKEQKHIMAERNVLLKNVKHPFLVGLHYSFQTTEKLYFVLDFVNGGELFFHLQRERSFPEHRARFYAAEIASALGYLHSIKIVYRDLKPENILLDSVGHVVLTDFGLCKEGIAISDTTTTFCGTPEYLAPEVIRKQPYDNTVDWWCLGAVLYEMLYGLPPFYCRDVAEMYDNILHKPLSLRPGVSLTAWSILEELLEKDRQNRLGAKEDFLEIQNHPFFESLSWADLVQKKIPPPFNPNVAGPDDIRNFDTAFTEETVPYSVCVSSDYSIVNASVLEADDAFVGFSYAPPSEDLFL
The following applies: at 0.1 µM.

Assay [17] concerns the target T3, Serine/threonine-protein kinase Sgk3 (Homo sapiens). The note with it: at 1 µM.
Assay [18] addresses 5'-AMP-activated protein kinase catalytic subunit alpha-1 (Homo sapiens) (UniProt Q13131). The note with it: at 0.1 µM.
Assay [19] shares this target. The note with it: at 1 µM.
Assay [20] concerns the target 5'-AMP-activated protein kinase catalytic subunit alpha-2 (Homo sapiens) (UniProt P54646). The following applies: at 0.1 µM.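 Also: mean inhibition measured on the AMPK complex of alpha2, beta1 and gamma1 subunits.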

Sequence of Ribosomal protein S6 kinase alpha-1 (Homo sapiens) (Q15418 whole entry): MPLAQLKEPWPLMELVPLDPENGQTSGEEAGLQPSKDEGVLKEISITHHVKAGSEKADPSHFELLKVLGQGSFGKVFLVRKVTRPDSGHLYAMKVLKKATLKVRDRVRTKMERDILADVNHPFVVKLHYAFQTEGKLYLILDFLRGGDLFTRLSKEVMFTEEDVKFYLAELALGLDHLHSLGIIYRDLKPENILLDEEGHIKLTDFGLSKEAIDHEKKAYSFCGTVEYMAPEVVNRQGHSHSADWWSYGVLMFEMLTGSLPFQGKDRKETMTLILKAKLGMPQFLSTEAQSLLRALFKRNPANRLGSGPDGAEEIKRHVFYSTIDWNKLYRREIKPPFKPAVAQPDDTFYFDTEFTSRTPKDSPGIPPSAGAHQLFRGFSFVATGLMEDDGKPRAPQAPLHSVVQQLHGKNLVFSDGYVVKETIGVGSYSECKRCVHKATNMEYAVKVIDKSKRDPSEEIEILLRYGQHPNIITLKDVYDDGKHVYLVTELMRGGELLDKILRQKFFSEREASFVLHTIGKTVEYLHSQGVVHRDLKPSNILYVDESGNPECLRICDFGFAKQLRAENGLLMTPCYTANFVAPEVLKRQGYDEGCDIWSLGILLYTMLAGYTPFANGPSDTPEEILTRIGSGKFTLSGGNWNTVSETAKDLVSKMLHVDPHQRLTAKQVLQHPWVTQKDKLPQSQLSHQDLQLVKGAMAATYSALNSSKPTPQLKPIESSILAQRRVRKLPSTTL
Sequence of 5'-AMP-activated protein kinase catalytic subunit alpha-1 (Homo sapiens) (Q13131 whole entry, looked up): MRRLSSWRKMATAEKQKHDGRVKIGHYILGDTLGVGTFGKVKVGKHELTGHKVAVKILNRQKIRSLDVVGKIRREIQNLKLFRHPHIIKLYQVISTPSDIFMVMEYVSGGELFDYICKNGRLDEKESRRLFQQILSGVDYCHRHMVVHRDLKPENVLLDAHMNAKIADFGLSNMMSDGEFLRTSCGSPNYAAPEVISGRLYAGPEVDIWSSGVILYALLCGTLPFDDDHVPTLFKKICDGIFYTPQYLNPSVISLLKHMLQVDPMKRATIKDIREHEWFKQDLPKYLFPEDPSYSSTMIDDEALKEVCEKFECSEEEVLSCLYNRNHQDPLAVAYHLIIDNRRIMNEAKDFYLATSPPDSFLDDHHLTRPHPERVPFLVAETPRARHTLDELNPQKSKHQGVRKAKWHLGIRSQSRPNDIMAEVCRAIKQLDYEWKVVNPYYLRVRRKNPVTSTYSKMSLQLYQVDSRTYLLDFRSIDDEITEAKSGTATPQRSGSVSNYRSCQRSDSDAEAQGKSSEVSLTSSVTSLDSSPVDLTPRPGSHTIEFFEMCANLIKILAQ
Sequence of Rho-associated protein kinase 2 (Homo sapiens) (O75116 whole entry, looked up): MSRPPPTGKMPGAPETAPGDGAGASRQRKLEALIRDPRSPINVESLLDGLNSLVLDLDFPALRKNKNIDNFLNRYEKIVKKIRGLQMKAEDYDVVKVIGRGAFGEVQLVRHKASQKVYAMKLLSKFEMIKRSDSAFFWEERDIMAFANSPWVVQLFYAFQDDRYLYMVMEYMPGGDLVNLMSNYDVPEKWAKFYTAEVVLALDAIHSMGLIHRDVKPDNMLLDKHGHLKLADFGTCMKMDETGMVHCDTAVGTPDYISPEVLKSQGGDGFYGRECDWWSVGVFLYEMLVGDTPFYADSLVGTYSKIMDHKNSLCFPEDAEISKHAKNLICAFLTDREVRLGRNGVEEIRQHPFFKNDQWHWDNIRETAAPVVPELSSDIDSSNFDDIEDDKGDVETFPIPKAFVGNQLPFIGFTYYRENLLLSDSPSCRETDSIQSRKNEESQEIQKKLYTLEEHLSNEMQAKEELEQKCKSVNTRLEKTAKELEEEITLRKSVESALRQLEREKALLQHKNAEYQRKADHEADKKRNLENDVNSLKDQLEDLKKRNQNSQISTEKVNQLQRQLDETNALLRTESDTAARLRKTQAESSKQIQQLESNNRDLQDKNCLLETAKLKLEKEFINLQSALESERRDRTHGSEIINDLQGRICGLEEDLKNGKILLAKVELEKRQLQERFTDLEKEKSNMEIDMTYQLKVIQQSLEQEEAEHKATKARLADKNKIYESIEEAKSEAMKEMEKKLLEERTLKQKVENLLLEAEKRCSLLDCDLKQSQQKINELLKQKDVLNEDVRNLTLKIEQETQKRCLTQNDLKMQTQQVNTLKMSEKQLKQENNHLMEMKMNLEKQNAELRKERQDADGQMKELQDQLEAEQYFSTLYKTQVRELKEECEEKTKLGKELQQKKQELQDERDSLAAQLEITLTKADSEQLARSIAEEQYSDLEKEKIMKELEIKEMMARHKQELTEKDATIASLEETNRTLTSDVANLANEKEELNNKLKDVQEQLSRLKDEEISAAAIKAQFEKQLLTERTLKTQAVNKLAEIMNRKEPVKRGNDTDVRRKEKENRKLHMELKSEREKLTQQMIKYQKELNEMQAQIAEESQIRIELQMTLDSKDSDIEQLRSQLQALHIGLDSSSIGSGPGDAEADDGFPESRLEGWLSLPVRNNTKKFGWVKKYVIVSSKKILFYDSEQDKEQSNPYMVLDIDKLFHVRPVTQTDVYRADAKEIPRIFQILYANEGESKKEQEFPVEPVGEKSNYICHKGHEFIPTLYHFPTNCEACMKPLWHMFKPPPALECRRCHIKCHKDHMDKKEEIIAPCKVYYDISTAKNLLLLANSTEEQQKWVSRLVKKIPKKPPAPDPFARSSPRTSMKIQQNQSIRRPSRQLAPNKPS
Sequence of Rho-associated protein kinase 1 (Homo sapiens) (Q13464 2-1354 limits assumed): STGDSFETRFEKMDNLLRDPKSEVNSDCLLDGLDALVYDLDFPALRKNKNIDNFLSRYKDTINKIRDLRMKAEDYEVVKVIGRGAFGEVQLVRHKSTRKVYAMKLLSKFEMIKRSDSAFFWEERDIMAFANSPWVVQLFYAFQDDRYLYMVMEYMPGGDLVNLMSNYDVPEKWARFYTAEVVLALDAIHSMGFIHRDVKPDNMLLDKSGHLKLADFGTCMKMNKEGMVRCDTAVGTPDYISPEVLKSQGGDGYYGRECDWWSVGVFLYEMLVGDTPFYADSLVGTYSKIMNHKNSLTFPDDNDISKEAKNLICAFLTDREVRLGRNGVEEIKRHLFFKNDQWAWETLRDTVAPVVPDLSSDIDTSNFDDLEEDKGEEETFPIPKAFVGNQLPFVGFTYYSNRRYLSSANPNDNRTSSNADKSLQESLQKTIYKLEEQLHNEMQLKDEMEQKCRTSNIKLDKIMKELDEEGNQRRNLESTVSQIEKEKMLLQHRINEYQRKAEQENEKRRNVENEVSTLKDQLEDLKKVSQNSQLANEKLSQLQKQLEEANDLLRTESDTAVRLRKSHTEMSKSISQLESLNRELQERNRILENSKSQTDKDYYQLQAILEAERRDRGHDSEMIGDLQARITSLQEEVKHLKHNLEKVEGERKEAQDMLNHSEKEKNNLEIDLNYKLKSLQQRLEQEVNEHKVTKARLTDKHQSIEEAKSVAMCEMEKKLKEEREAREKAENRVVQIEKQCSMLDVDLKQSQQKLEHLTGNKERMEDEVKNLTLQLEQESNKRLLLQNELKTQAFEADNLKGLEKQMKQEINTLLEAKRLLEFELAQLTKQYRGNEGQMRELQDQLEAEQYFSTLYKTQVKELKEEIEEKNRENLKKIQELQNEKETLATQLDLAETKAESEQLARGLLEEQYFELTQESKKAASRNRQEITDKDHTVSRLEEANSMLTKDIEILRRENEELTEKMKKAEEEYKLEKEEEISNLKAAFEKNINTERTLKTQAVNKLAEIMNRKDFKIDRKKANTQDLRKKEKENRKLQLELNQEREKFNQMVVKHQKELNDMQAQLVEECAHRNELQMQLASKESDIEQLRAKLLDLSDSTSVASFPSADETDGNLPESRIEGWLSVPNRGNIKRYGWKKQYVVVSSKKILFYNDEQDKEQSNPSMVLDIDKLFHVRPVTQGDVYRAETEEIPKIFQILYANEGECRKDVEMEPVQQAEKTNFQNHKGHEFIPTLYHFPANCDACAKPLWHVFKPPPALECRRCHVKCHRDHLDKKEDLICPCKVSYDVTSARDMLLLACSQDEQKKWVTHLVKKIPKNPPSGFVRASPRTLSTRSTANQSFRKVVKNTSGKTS

Turning to `CCc1cccc(CC)c1/C=C/c1cncc(C(=O)NC)c1`, the inhibition in assay [1] was 1.22%; in assay [2], 1.66%; in [3] it was -0.13%; in assay [4], 1.4%; in assay [5], 0.95%; in [6] it was 0.3%. In addition, the inhibition is -0.37% in assay [7]; 1.51% in [8]; 0.74% in [9]; 0.65% in assay [10]; 1.72% in [11]; 2.19% in assay [12]. Also, the inhibition is -0.86% in assay [13]; 3.62% in assay [14]; -2.52% in assay [15]; 0.54% in assay [16]; 0.72% in assay [17]; 1.05% in [18]. The inhibition came to 1.48% in [19] and 0.22% in assay [20].
Take `CN(C)CCCNc1nccc(-c2c(-c3ccc(F)cc3)nn3cc(C(F)(F)F)ccc23)n1`: the inhibition was 1.8% in assay [1]; 1.71% in [2]; 3.88% in assay [3]; 2.04% in [4]; 4.02% in [5]; 0.68% in assay [6]. For the same molecule, the inhibition in assay [7] is 2.23%; in assay [8], 1.91%; in [9], 3.08%; in assay [10], 0.86%; in assay [11], 2.42%; in assay [12], 1.95%. The inhibition in assay [13] was determined as 2.09%; in [14], 2.67%; in assay [15], 1.75%; in assay [16], 1.92%; in assay [17], 0.78%; in [18], 1.32%. Moreover, the inhibition in [19] was 1.37%; in assay [20], 0.22%.
As to `COc1cc2ncn(-c3cc(OCc4cccs4)c(C(N)=O)s3)c2cc1OC`, the inhibition in assay [1] is 2.63%; in assay [2] it was 3.91%; in assay [3], 11.3%; in assay [4], 4.14%; in assay [5], 12.6%; in assay [6], 3.71%. The inhibition in [7] was 11.8%; in assay [8] it was 2.98%; in assay [9], 9.31%; in assay [10] it was 1.53%; in assay [11], 9.08%; in assay [12] it was 5.73%. The inhibition in [13] stood at 8.78%; in [14], 4.34%; in assay [15], 10.6%; in [16], 5.06%; in assay [17], 6.9%; in [18], 3.16%. For the same molecule, the inhibition in assay [19] came out at 12.8%; in assay [20], 3.12%.
As for `Fc1ccc(-c2ncn(C3CCNCC3)c2-c2ccnc(Oc3ccc(Oc4ccccc4)cc3)n2)cc1`, the inhibition is 1.68% in [1]; 2.53% in assay [2]; 3.69% in [3]; 3.01% in [4]; 2.7% in [5]; 1.73% in assay [6]. Besides, the inhibition turned out to be 2.37% in assay [7]; 3.61% in assay [8]; 3.8% in [9]; 2.38% in assay [10]; 3.14% in [11]; 1.53% in assay [12]. The inhibition worked out at 2.46% in assay [13]; 3.23% in assay [14]; 3.39% in [15]; 4.76% in assay [16]; 2.42% in assay [17]; 2.46% in assay [18]. Also, the inhibition in assay [19] came out at 4.03%; in assay [20], 8.18%.
With `C[C@@H](Oc1cc(-n2cnc3ccc(OC4CCN(C)CC4)cc32)sc1C(N)=O)c1ccccc1Cl`, the inhibition stood at 5.39% in assay [1]; 1.57% in assay [2]; 5.08% in assay [3]; 2.3% in assay [4]; 12.4% in [5]; 3.29% in assay [6]. The inhibition is 21.8% in [7]; 4.54% in assay [8]; 20.2% in [9]; 7.23% in assay [10]; 40.4% in [11]; 1.16% in [12]. The inhibition came to 1.49% in assay [13]; 2.92% in assay [14]; 1.45% in [15]; 3.29% in assay [16]; 2.26% in assay [17]; 5.35% in assay [18]. The inhibition was determined as 21.6% in [19] and 5.98% in assay [20].
With `N#Cc1ccc(Oc2nccc(-c3c(-c4ccc(F)cc4)ncn3C3CCNCC3)n2)cc1`, the inhibition in assay [1] was found to be 4.31%; in assay [2] it was 2.81%; in [3], 4.38%; in [4], 0.36%; in [5], 1.46%; in assay [6], 1.39%. In addition, the inhibition in [7] stood at 1.85%; in [8] it was 2.38%; in [9], 3.07%; in [10], 0.67%; in assay [11], 0.97%; in assay [12] it was 2.45%. Further, the inhibition is 2.02% in [13]; 7.44% in assay [14]; 3.86% in [15]; 2.02% in assay [16]; 3.62% in assay [17]; 2.27% in [18]. Further, the inhibition in assay [19] is 3.89%; in [20], 3.09%.

The values are drawn from ChEMBL document CHEMBL1961873, “Compounds: GSK PKIS; Assays: Nanosyn kinase panel” (2012).
